RAM inhibit – blocks the yeast RAM network; S. cerevisiae dse1pr::URA3 reporter, 5-FOA growth OD615, 2 d; analog-sensitive cbk1-as2 kinase mutant strain; inhibition, % at 50 µM; 1.8% of 190,000 active; AID 868;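 active means inhibition above a set limit, 3 SD over mean compound inhibition, cut at about 8.4% in these data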;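 further: inhibition rescues growth on 5-FOA so higher OD means more RAM inhibition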
L major viab – inhibitors of Leishmania major promastigote growth. Leishmania major promastigotes, resazurin fluorescence viability. 9% of 200,000 active. AID 1063. inhibition, % at 10 µM; in the data active means inhibition above about 50%;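 further: promastigotes grown with compound for 44 hours at 28 °C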
WT yeast gro inh – growth inhibition of WT yeast, mitochondrial fusion screen. mitochondrial fusion phenotypic screen, WT strain. AID 1362. 2.1% of 190,000 active. inhibition, % at 10 µM; in the data active means inhibition above about 58%; tested in S. cerevisiae
CHOP inhibitor – blocks CHOP induction under ER stress | CHO-K1 CHOP-promoter luciferase, tunicamycin-induced, 15-18 h | inhibition, % at 10 µM | 3.8% of 220,000 active;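 active means compounds that reduced the stress-induced luciferase reporter signal by more than about 70% of percent inhibition, limit read from the data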
A number is an active result. Rows were chosen to be rich in hits. Some 13% of all compounds tested hit in one or more screens of this group.

Screening Cc1ccc2nc(-c3ccc(NC(=O)CSc4nc(N)cc(=O)[nH]4)cc3)sc2c1 returned CHOP inhibitor 73.
Cc1nc2sc(C#N)c(N)c2c2c1CCCC2 was read as RAM inhibit inactive, L major viab inactive and WT yeast gro inh inactive.
For CSc1ccc(C2C(C#N)=C(N)N(c3ccccc3)C3=C2C(=O)CCC3)cc1 (stereo unspecified) the results were RAM inhibit inactive, L major viab 74, WT yeast gro inh inactive and CHOP inhibitor inactive.
Screening COc1ccc(Cn2c(C3CCCCC3)nc3c(c(=O)c4ccccc4n3C)c2=O)cc1 returned CHOP inhibitor inactive.
`Cc1ccc(C(CCN(Cc2ccccc2)C(=O)c2ccco2)c2ccco2)cc1` (stereo unspecified) gave RAM inhibit 11, L major viab inactive, WT yeast gro inh inactive and CHOP inhibitor inactive.
`NCC[C@H](O)C(=O)N[C@@H]1C[C@H](N)[C@@H](O[C@H]2O[C@H](CN)[C@@H](O)[C@H](O)[C@H]2O)[C@H](O)[C@H]1O[C@H]1O[C@H](CO)[C@@H](O)[C@H](N)[C@H]1O` gave RAM inhibit inactive, L major viab inactive, WT yeast gro inh inactive and CHOP inhibitor inactive.
COCCNC(=O)c1ccc2c(c1)NC(=O)CS2 was read as RAM inhibit inactive, L major viab inactive, WT yeast gro inh inactive and CHOP inhibitor inactive.
Screening Cc1ccc(-n2ncc3c(=O)n(CC(=O)N4CCN(c5ccccc5)CC4)cnc32)cc1C returned RAM inhibit inactive, L major viab inactive, WT yeast gro inh inactive and CHOP inhibitor inactive.
For CCCCCCCCn1c(N2CCN(c3cccc(Cl)c3)CC2)nc2c1c(=O)[nH]c(=O)n2C the results were RAM inhibit 9.1, L major viab inactive, WT yeast gro inh inactive and CHOP inhibitor inactive.
`CCCn1c(=N)n(CCOc2ccc(OC)cc2)c2ccccc21` gave RAM inhibit inactive, L major viab 94, WT yeast gro inh inactive and CHOP inhibitor inactive.
`CCC1(C)Cc2ccccc2-c2nc(NCCO)n(-c3ccc(C)cc3)c(=O)c21` (stereo unspecified) gave RAM inhibit inactive, L major viab 63, WT yeast gro inh inactive and CHOP inhibitor inactive.
Screening CCC(C)c1ccc(NC(=S)NCCn2cc(Br)cn2)cc1 (stereo unspecified) returned RAM inhibit inactive, L major viab inactive, WT yeast gro inh inactive and CHOP inhibitor 72.
Clc1ccc(-c2n[nH]c3c2CCC3)c(Cl)c1 was read as RAM inhibit inactive, L major viab inactive, WT yeast gro inh 68 and CHOP inhibitor inactive.
`O=S(=O)(NC1CCc2ccccc21)c1ccc(S(=O)(=O)N2CCCC2)cc1` (stereo unspecified) gave RAM inhibit inactive, L major viab 72, WT yeast gro inh inactive and CHOP inhibitor inactive.
COn1c(SCC(N)=O)nc2ccccc2c1=O was read as RAM inhibit inactive, L major viab inactive, WT yeast gro inh inactive and CHOP inhibitor inactive.
`CCn1nc(C(=O)Nc2ccc3nc(C)sc3c2)c2ccccc2c1=O` gave RAM inhibit inactive, L major viab 63, WT yeast gro inh inactive and CHOP inhibitor inactive.
Screening COc1ccc(-c2nc(-c3ccc(Br)o3)no2)cc1 returned RAM inhibit inactive, L major viab inactive, WT yeast gro inh inactive and CHOP inhibitor 75.8.
`COc1ccc2nc(Nc3nc4cc5c(cc4s3)OCO5)sc2c1` gave RAM inhibit inactive, L major viab 55, WT yeast gro inh inactive and CHOP inhibitor inactive.
CCN1CCCC1CNC(=O)c1ccc(N2CCOCC2)c(NS(=O)(=O)c2ccc(OC)cc2)c1 (stereo unspecified) was read as RAM inhibit inactive, L major viab inactive, WT yeast gro inh inactive and CHOP inhibitor inactive.
`CCOC(=O)c1c(NC(=O)c2cnn3c2NC(c2cccc(OC)c2)CC3C(F)(F)F)sc2c1CCCC2` (stereo unspecified) gave RAM inhibit inactive, L major viab inactive, WT yeast gro inh inactive and CHOP inhibitor inactive.
`COc1ccc(C(c2nnnn2C2CCCCC2)N2CCN(c3ccccc3)CC2)cc1` (stereo unspecified) gave L major viab 84.
CC(C)c1ccc(NC(=O)c2cccc(Br)c2)cc1 was read as RAM inhibit inactive, L major viab inactive, WT yeast gro inh inactive and CHOP inhibitor 84.
For CN(C)CCCN(C(=O)/C=C/c1cccs1)c1nc2ccc(F)cc2s1 the results were RAM inhibit inactive, L major viab inactive, WT yeast gro inh 86 and CHOP inhibitor inactive.
Screening COCCNC(=O)c1c(N)n(CCC2=CCCCC2)c2nc3ccccc3nc12 returned RAM inhibit inactive, L major viab 100, WT yeast gro inh inactive and CHOP inhibitor 78.
`O=S1(=O)N=C(N/N=C/C=C/c2ccccc2)c2ccccc21` gave RAM inhibit inactive, L major viab inactive, WT yeast gro inh inactive and CHOP inhibitor inactive.
`CCCCNC(=O)/C=C/c1ccc(S(=O)(=O)Nc2ccc(OC)cc2)cc1` gave RAM inhibit inactive, L major viab inactive, WT yeast gro inh inactive and CHOP inhibitor inactive.
For CCN(Cc1ccncc1)Cc1cn[nH]c1-c1cc(OC)c(OC)c(OC)c1 the results were RAM inhibit inactive, L major viab inactive, WT yeast gro inh inactive and CHOP inhibitor inactive.
For Cc1ccc(N=Cc2ccc(N(C)C)cc2)cc1 the results were RAM inhibit inactive, L major viab inactive, WT yeast gro inh inactive and CHOP inhibitor inactive.
N#CCCN(C(=S)NC(=O)c1ccco1)c1ccccc1F was read as RAM inhibit inactive, L major viab inactive, WT yeast gro inh inactive and CHOP inhibitor inactive.
Screening O=[N+]([O-])c1ccccc1NCCNc1ncc(C(F)(F)F)cc1Cl returned RAM inhibit inactive, L major viab inactive, WT yeast gro inh inactive and CHOP inhibitor inactive.
For CCOc1ccc2[nH]c(=O)c(CN(CC3COCCO3)C(=O)c3ccc(C)cc3)cc2c1 (stereo unspecified) the results were RAM inhibit inactive, L major viab 93, WT yeast gro inh inactive and CHOP inhibitor inactive.
Cc1nc2sc(C(c3ccc(Cl)cc3)N3CCN(c4ccccc4F)CC3)c(O)n2n1 (stereo unspecified) was read as RAM inhibit inactive, L major viab inactive, WT yeast gro inh inactive and CHOP inhibitor 83.
For Cc1ccccc1C(=O)N1CCc2cc(-c3nc(NC(=O)Cc4ccc5c(c4)OCO5)sc3C)ccc21 the results were RAM inhibit inactive, L major viab 99, WT yeast gro inh inactive and CHOP inhibitor inactive.
Screening O=C(NCc1ccccc1)C1=C[C@@H](c2coc3ccccc3c2=O)C[C@@H](OCc2ccc(CO)cc2)O1 returned RAM inhibit 8.5, L major viab inactive, WT yeast gro inh inactive and CHOP inhibitor inactive.
`Cc1nc(SCC(=O)NC(=O)NCCC(C)C)c2c(-c3cccs3)csc2n1` gave RAM inhibit inactive, L major viab inactive, WT yeast gro inh inactive and CHOP inhibitor inactive.
COC(=O)Nc1ccc(S(=O)(=O)N2CCC(C(=O)NC3CCCCC3)CC2)cc1 was read as RAM inhibit inactive, L major viab inactive, WT yeast gro inh inactive and CHOP inhibitor inactive.
Clc1ccc2oc(-c3ccccc3)cc(=NCCCN3CCOCC3)c2c1 was read as RAM inhibit inactive, L major viab 99, WT yeast gro inh 63 and CHOP inhibitor inactive.
COc1ccc(C2CC(c3ccccc3)Nc3nc(NS(C)(=O)=O)nn32)cc1 (stereo unspecified) was read as CHOP inhibitor inactive.
